PubChem BioAssay (NCATS)
Results filed as inconclusive are left out. The source made the active and inactive calls. Unless noted, calls follow the shape of the dose curve; as a rule, active = well fitted curve in the direction sought with a large enough effect; inconclusive = small, poorly fitted or top-dose-only effect, or another doubt; inactive = no such curve, though single readings can be large; an effect the other way counts as inactive or inconclusive.

What was measured:
[1] = Validation screen for small molecules that induce genotoxicity in human embryonic kidney (HEK293T) cells expressing luciferase-tagged ELG1 (AID 493106); also: potency is read from the fitted curve at half-maximal effect
In short: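 HEK293T cells expressing luciferase-tagged ELG1 were exposed to compound or DMSO vehicle for 16 hr at 37 °C, 5% CO2. Genotoxic stress raises ELG1 levels, so increased luciferase signal after ONE-Glo addition and 30 min at room temperature marks hits.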

[2] = molecular target: Thyrotropin-releasing hormone receptor (Homo sapiens) (UniProt P34981); assay: qHTS for Small Molecule Agonists and Allosteric Enhancers of Human TRH Receptor: Validation Screen for Agonists (AID 493127;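 active = calcium activation more than 3 SD above the typical response in the agonist read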;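 also: intracellular calcium rise by fluo-8 fluorescence before TRH EC20 addition; 0% is about no effect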); conditions: TRH receptor agonist cell assay; at 2 µM; stronger effect = higher value
In short: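 TRHR-expressing cells were plated overnight in serum-containing medium, then loaded with fluo-8 calcium dye at room temperature for 30 min–1.5 h. After a 10 s baseline, compound was pin-transferred and calcium fluorescence (ex 480/em 530) read kinetically for agonist response.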

[3] = Nrf2 qHTS screen for inhibitors: Validation (AID 493153; active = well fitted inhibition curve with a large enough effect in the main read-out, with a control signal flat, not every such curve was filed as active); conditions: Potency: luciferase luminescence; viability change: measured here: cytotoxicity max response
In short: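 A549 cells carrying an ARE-driven firefly luciferase reporter, in 5% FBS OPTI-MEM, were treated with compounds in concentration-response for 18-24 h at 37°C. Viability was read by CellTiter-Fluor fluorescence, then Nrf2 activity by luciferase luminescence.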

[4] = qHTS for Inhibitors of Cell Surface uPA Generation: Validation Assay (AID 493164);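 also: RAW 264.7 macrophage cells exposed to compound for 18 h; 0% is about no effect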
In short: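 RAW 264.7, 4000 cells/well, o/n plating; cpd 7-pt 1:5 dilution 2.45 nM–38.3 uM final; 18 h, 37 C/5% CO2; ATP-Lite, 5 s luminescence exposure.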

[5] = molecular target: Galactokinase (Homo sapiens) (UniProt P51570); assay: qHTS Validation Assay for Inhibitors of Human Galactokinase (GALK) (AID 493189); also: 0% is about no effect
In short: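 GALK (5 nM) with 35 uM ATP and 100 uM galactose in HEPES pH8.0, MgCl2, NaCl, DTT, BSA; 1 h at room temperature. Residual ATP read by Kinase-Glo Plus luminescence after 10 min.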

[6] = Validation screen for small molecules that induce DNA re-replication in SW480 colon adenocarcinoma cells (AID 504364); also: 0% is about no effect
In short: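 SW480 cells seeded at 250 per well were exposed to compound or DMSO for 48 hr at 37 C, 5% CO2, then stained with Hoechst for 40 min. DNA content per nucleus was imaged (405 nm ex, 500-530 nm em).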

[7] = molecular target: Peptidyl-prolyl cis-trans isomerase NIMA-interacting 1 (Homo sapiens) (UniProt Q13526); assay: qHTS Validation Assay to Find Inhibitors of Pin1 (AID 504536; active = well fitted inhibition curve with a large enough effect in the polarisation, with a control signal flat, not every such curve was filed as active; the % refers to the polarisation;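 also: 0% = full Pin1 enzyme wells and -100% = no-enzyme wells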)
In short: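 Fluorescence polarization competition: compounds (titration) displace HiFluor-488-labeled Pin1-1b peptide from Pin1 (0.3 uM final) in pH 7.5 HEPES buffer with DTT, 10 min at room temperature; %Activity normalized to no-enzyme wells, curves fitted.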

[8] = molecular target: Phosphoglycerate kinase, glycosomal (Trypanosoma brucei brucei) (UniProt P07378); assay: qHTS Validation Assay to Find Inhibitors of Phosphoglycerate Kinase (AID 504547);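 also: control wells lack PGK and mark full inhibition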
In short: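 PGK activity was coupled to GAPDH (100nM final), which generates the unstable substrate 1,3-bisphosphoglycerate in-well. Reactions ran 60 minutes at room temperature in 100mM TEA pH 7.6, 5mM MgCl2, 0.01% Tween-20, then Kinase-Glo Plus luminescence was read.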

[9] = molecular target: ATPase family AAA domain-containing protein 5 (Homo sapiens) (UniProt Q96QE3); assay: Validation screen for small molecules that inhibit ELG1-dependent DNA repair in human embryonic kidney (HEK293T) cells expressing luciferase-tagged ELG1 (AID 493107); also: nearly all actives have a fitted effect of over 70% in size; also: potency is read from the fitted curve at half-maximal effect
In short: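 HEK293T cells expressing luciferase-tagged ELG1 were co-treated with 5-fluorouridine and compound or DMSO for 16 hr at 37 °C, 5% CO2. Luciferase activity was then read with ONE-Glo after 30 min at room temperature; suppressed signal indicates blocked ELG1 function.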

Galactokinase (Homo sapiens), sequence (P51570 whole entry, looked up): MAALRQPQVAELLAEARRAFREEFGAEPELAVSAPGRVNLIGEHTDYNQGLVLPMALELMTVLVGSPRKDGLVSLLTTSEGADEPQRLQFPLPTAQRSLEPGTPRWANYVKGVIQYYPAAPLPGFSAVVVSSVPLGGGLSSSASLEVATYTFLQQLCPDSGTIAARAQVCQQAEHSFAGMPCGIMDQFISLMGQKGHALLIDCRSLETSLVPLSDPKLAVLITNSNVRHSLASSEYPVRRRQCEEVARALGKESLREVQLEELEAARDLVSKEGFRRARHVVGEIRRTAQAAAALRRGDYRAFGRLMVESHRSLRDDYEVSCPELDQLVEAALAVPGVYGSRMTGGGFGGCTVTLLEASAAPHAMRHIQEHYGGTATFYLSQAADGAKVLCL
Phosphoglycerate kinase, glycosomal (Trypanosoma brucei brucei), sequence (P07378 whole entry, looked up): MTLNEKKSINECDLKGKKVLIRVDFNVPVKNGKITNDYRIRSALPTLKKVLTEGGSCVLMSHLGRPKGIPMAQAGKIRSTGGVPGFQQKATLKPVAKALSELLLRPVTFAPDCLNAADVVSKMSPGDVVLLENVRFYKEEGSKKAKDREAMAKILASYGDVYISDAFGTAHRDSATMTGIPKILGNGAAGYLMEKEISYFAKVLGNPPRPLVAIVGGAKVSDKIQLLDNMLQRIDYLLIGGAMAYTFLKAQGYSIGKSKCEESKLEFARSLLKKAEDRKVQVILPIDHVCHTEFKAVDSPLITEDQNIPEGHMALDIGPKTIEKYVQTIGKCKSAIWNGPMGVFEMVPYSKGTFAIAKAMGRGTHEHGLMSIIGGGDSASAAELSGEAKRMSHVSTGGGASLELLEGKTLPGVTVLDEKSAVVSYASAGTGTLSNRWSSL
Peptidyl-prolyl cis-trans isomerase NIMA-interacting 1 (Homo sapiens), sequence (Q13526 whole entry, looked up): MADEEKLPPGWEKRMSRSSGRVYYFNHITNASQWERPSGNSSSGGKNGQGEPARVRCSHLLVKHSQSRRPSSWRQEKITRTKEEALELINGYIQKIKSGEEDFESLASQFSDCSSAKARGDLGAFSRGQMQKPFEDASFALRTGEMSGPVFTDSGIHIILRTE
Thyrotropin-releasing hormone receptor (Homo sapiens), sequence (P34981 whole entry, looked up): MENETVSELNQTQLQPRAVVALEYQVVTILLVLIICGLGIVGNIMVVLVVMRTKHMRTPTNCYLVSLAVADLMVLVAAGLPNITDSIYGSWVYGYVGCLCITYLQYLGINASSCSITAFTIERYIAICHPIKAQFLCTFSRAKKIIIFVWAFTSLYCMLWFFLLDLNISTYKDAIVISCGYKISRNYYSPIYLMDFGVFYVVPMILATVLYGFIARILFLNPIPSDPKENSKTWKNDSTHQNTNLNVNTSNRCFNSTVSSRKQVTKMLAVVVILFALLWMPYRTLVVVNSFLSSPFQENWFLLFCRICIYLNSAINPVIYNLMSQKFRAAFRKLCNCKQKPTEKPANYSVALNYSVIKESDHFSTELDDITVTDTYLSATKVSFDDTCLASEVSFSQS
ATPase family AAA domain-containing protein 5 (Homo sapiens), sequence (Q96QE3 whole entry, looked up, the tested form may be a part): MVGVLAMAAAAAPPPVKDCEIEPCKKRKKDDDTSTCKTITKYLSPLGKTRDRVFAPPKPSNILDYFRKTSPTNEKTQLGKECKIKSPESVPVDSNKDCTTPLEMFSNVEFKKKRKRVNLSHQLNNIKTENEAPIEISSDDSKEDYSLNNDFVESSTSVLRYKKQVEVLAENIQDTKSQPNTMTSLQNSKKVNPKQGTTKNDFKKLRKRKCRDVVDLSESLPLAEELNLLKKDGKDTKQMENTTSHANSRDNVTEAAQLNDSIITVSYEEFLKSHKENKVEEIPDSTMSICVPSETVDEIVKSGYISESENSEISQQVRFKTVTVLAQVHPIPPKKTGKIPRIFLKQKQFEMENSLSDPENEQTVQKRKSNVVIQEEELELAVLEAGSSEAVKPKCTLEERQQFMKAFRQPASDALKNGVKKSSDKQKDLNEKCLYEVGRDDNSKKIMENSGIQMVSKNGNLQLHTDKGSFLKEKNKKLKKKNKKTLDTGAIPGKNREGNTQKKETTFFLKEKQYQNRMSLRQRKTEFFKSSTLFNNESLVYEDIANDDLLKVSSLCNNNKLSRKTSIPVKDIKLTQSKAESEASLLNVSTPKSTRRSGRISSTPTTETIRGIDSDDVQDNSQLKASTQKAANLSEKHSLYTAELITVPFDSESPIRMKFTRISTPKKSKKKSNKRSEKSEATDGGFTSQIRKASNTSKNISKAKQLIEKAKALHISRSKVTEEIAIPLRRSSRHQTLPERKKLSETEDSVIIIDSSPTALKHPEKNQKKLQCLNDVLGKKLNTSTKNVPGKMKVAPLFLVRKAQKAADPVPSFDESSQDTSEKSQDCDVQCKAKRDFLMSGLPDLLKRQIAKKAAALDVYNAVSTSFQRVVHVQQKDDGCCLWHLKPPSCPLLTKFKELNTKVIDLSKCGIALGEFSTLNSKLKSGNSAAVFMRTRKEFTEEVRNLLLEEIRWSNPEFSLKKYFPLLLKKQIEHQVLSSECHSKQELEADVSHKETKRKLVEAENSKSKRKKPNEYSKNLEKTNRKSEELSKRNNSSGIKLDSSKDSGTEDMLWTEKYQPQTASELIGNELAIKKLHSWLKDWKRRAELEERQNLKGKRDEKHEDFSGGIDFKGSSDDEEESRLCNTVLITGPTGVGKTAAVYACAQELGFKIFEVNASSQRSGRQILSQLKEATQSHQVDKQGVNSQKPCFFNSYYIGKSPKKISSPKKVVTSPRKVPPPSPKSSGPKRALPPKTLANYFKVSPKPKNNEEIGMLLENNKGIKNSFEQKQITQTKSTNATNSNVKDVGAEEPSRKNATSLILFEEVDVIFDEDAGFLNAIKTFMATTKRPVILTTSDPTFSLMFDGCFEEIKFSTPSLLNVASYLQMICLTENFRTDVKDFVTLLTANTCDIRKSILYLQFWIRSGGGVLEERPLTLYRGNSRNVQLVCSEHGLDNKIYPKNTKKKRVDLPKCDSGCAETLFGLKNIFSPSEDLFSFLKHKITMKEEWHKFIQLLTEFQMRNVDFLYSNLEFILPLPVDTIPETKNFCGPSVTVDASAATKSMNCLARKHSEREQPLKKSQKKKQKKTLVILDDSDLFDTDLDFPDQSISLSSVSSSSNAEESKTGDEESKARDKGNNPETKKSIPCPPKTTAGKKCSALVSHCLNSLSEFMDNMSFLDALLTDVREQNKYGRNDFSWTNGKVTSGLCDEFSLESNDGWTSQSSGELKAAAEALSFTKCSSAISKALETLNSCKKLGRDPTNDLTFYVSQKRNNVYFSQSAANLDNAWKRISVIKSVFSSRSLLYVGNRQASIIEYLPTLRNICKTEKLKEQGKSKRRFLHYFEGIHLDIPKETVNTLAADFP

CN(C)CCCN1c2ccccc2CCc2ccc(Cl)cc21
-5.04%: viability change [3]
inactive: Potency [1] | activation [2] 1.88% | Potency [3] | outcome [4] | Potency [5] | Potency [6] | Potency [7] | Potency [8]

COc1ccc2[nH]cc(CCNC(C)=O)c2c1
-12.9%: viability change [3]
inactive: Potency [1] | activation [2] -2.38% | Potency [3] | outcome [4] | Potency [5] | Potency [7] | Potency [8]

CC12CC3CC(C)(C1)CC(N)(C3)C2
-3.89%: viability change [3]
inactive: Potency [1] | Potency [9] | Potency [3] | outcome [4] | Potency [5] | Potency [7] | Potency [8]

CN1CCN(CCCN2c3ccccc3Sc3ccc(Cl)cc32)CC1
inactive: Potency [1] | Potency [9] | outcome [4] | Potency [5] | Potency [7] | Potency [8]

COc1ccccc1N1CCN(CC(O)COc2cccc3ccccc23)CC1 (stereo unspecified)
-28.8%: viability change [3]
inactive: Potency [1] | Potency [3] | outcome [4] | Potency [5] | Potency [7] | Potency [8]

CN1CCN(C2=Nc3cc(Cl)ccc3Nc3ccccc32)CC1
-10.5%: viability change [3]
inactive: Potency [1] | activation [2] 3.31% | Potency [3] | outcome [4] | Potency [5] | Potency [6] | Potency [7] | Potency [8]

COc1cc2nc(N(C)CCCNC(=O)C3CCCO3)nc(N)c2cc1OC (stereo unspecified)
inactive: Potency [1] | Potency [9] | Potency [3] | outcome [4] | Potency [7] | Potency [8]
-7.87%: viability change [3]

CC(COc1ccccc1)N(CCCl)Cc1ccccc1 (stereo unspecified)
inactive: Potency [1] | Potency [9] | outcome [4] | Potency [5] | Potency [7] | Potency [8]

Cn1c(=O)c2c(ncn2C)n(C)c1=O
inactive: Potency [1] | Potency [9] | Potency [3] | outcome [4] | Potency [7]
-2.67%: viability change [3]

CN1CCN2c3ccccc3Cc3ccccc3C2C1 (stereo unspecified)
-3.01%: viability change [3]
inactive: Potency [1] | activation [2] -4.88% | Potency [3] | Potency [6] | Potency [7]

CCc1cccc2c3c([nH]c12)C(CC)(CC(=O)O)OCC3 (stereo unspecified)
-5.62%: viability change [3]
inactive: Potency [1] | Potency [9] | Potency [3] | outcome [4] | Potency [5] | Potency [7] | Potency [8]

CCCCc1oc2ccccc2c1C(=O)c1cc(I)c(OCCN(CC)CC)c(I)c1
8.23%: viability change [3]
inactive: Potency [1] | activation [2] 1.56% | Potency [3] | Potency [5] | Potency [8]

O=c1c(-c2ccc(O)cc2)coc2cc(O)cc(O)c12
active: Potency [1] 9.2 µM
inactive: Potency [3] | outcome [4] | Potency [5] | Potency [6] | Potency [7] | Potency [8]
-6.66%: viability change [3]

CCC1(c2ccccc2)C(=O)NCNC1=O
inactive: Potency [9] | Potency [3] | outcome [4] | Potency [5] | Potency [7] | Potency [8]
0.001%: viability change [3]

CC(C)C(=O)Nc1ccc([N+](=O)[O-])c(C(F)(F)F)c1
inactive: Potency [9] | activation [2] -0.438% | outcome [4] | Potency [5] | Potency [6] | Potency [7] | Potency [8]

COc1ccc2c(c1)c(CC(=O)O)c(C)n2C(=O)c1ccc(Cl)cc1
inactive: Potency [1] | Potency [9] | outcome [4] | Potency [5] | Potency [7] | Potency [8]

Fc1ccc([C@@H]2CCNC[C@H]2COc2ccc3c(c2)OCO3)cc1
10.5%: viability change [3]
inactive: Potency [1] | activation [2] 7.94% | Potency [3] | outcome [4] | Potency [5] | Potency [7] | Potency [8]

Nc1c2c(nc3ccccc13)CCCC2
-3.66%: viability change [3]
inactive: Potency [1] | activation [2] 1.31% | Potency [3] | outcome [4] | Potency [5] | Potency [8]

O=C(Nc1ccc([N+](=O)[O-])cc1Cl)c1cc(Cl)ccc1O
inactive: Potency [1] | outcome [4] | Potency [5] | Potency [7] | Potency [8]

CCN1CCCC1CNC(=O)c1cc(S(=O)(=O)CC)c(N)cc1OC (stereo unspecified)
7.74%: viability change [3]
inactive: Potency [1] | Potency [9] | Potency [3] | outcome [4] | Potency [7] | Potency [8]

Cn1c(=O)c2[nH]cnc2n(C)c1=O
inactive: Potency [9] | activation [2] 0.688% | Potency [3] | outcome [4] | Potency [5] | Potency [7] | Potency [8]
0.231%: viability change [3]

COc1cc2nc(N3CCN(C(=O)c4ccco4)CC3)nc(N)c2cc1OC
inactive: Potency [3] | outcome [4] | Potency [7] | Potency [8]
-4.77%: viability change [3]

O=C1Cc2cc(CCN3CCN(c4nsc5ccccc45)CC3)c(Cl)cc2N1
active: Potency [9] 9.2 µM
-17.6%: viability change [3]
inactive: Potency [1] | Potency [3] | outcome [4] | Potency [7] | Potency [8]

O=C(CCCN1CCC(O)(c2ccc(Cl)cc2)CC1)c1ccc(F)cc1
inactive: Potency [1] | activation [2] 4.81% | Potency [3] | outcome [4] | Potency [5] | Potency [6] | Potency [7] | Potency [8]
2.46%: viability change [3]

C[C@H]1c2cccc(O)c2C(O)=C2C(=O)[C@]3(O)C(O)=C(C(N)=O)C(=O)[C@@H](N(C)C)[C@@H]3[C@@H](O)[C@@H]21
inactive: Potency [1] | Potency [9] | outcome [4] | Potency [7] | Potency [8]

O=C(c1ccc(OCCN2CCCCC2)cc1)c1c(-c2ccc(O)cc2)sc2cc(O)ccc12
inactive: Potency [1] | outcome [4] | Potency [5] | Potency [6] | Potency [7] | Potency [8]

COc1ccc(CCN(C)CCCC(C#N)(c2ccc(OC)c(OC)c2)C(C)C)cc1OC (stereo unspecified)
inactive: activation [2] 7.06% | outcome [4] | Potency [7] | Potency [8]

CN(C)C(=O)C(CCN1CCC(O)(c2ccc(Cl)cc2)CC1)(c1ccccc1)c1ccccc1
inactive: Potency [9] | activation [2] 17% | outcome [4] | Potency [5] | Potency [7] | Potency [8]
